Data: PubChem BioAssay
Values without a mark were called inactive. Active and inactive are the calls of the source.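 How the source made its calls, unless noted: active means mean inhibition above 46.5%, the solvent-only control mean plus 3 SD; inactive means the rest.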

What was measured:
[1] = test system: transactivating tegument protein VP16 (Human herpesvirus 1); assay: compounds suppressing VP16-driven luciferase signal – cell-based, luminescence, single concentration, counter-screen for SRC2 inhibitor project (AID 652007; in the data active means inhibition above about 36%); conditions: cell-based VP16 transactivation luciferase reporter, at 8.9 µM, hits give high values
[2] = target: Nuclear receptor coactivator 2 (Homo sapiens) (UniProt Q15596); assay: inhibition of GAL4-SRC2 driven luciferase expression – cell-based, luminescence, HEK293, triplicate, confirmation (AID 652008); conditions: HEK293 GAL4-SRC2 luciferase reporter, at 8.9 µM, hits give high values;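 further: 0% = DMSO-treated cells and 100% = Gossypol at 36 µM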
Nuclear receptor coactivator 2 (Homo sapiens), sequence (Q15596 whole entry, looked up, the tested form may be a part): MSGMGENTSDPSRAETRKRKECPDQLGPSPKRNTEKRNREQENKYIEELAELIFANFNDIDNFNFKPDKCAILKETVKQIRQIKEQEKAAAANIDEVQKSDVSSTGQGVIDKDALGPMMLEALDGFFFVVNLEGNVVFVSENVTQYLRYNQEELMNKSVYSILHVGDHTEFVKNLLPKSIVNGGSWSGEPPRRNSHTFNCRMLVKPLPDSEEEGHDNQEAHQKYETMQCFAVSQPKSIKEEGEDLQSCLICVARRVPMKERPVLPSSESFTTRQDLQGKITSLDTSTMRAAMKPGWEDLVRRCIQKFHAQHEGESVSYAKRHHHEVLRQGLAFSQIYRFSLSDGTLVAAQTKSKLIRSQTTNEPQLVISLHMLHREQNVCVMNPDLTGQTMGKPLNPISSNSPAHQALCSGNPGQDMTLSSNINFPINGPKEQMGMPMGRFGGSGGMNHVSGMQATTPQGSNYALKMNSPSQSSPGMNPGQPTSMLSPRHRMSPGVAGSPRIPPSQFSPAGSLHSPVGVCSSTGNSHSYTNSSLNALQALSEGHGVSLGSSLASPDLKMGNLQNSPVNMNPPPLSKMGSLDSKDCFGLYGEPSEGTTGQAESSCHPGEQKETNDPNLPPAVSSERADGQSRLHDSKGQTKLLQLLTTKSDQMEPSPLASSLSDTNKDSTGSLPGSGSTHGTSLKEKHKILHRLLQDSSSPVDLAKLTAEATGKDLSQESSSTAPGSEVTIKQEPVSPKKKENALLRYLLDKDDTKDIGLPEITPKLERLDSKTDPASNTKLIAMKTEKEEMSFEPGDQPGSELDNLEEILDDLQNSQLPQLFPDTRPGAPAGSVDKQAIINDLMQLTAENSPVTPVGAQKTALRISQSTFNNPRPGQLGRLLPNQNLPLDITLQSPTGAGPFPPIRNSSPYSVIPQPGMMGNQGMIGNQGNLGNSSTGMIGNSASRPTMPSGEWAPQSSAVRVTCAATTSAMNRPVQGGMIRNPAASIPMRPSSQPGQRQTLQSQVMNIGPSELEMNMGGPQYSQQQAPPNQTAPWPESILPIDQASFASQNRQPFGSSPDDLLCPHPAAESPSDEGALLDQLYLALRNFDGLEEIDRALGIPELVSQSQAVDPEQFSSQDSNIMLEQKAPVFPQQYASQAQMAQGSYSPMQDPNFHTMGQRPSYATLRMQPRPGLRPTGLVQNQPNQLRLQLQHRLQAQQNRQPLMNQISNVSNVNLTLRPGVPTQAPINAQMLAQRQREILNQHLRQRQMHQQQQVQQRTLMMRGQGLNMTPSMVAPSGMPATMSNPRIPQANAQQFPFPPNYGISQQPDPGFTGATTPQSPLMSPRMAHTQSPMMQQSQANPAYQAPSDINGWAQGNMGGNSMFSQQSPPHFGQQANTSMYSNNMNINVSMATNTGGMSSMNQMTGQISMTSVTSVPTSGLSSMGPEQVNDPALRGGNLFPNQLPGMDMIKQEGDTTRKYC

Compound | inhibition [1] | inhibition [2]
Nc1ccc(-c2cc3ccccc3c(=O)o2)cc1 | -7.3% | 79.1% (active)
COc1cc(OC)cc(-c2cc3nc(C)c(CCC(=O)NCc4ccccc4)c(C)n3n2)c1 | 66.8% (active) | 72.1% (active)
CCCn1c(CC)nc([N+](=O)[O-])c1Sc1ccc(F)cc1 | -3.5% | 13.2%
CCNC(=O)COc1ccc(/C=C2\COc3ccccc3C2=O)cc1OC | 3.8% | 78.1% (active)
Cc1ccc(S(=O)(=O)N2[C@@H](c3ccc4c(c3)OCO4)C(C(=O)O)=C[C@H]2C(C)(C)C)cc1 | -12.9% | 1.95%
COc1ccc(-c2nc(NC(=O)C3CC(=O)N(c4ccc5c(c4)OCCO5)C3)sc2C)cc1 (configuration not stated) | -6.3% | 50.7% (active)
O=[N+]([O-])c1ccc(Sc2nccn2Cc2ccccc2)c([N+](=O)[O-])c1 | 4.42% | 32.1%
Cc1cccc(C(=O)N2CCC(Cc3ccccc3)CC2)c1[N+](=O)[O-] | 14.4% | 38.3%
O=C(Cc1ccc([N+](=O)[O-])cc1)Nc1cccc(C(=O)N2CCCCC2)c1 | 13.5% | 23.7%
CC(C)(CO)CNC(=O)CCc1nnc(-c2ccc(-c3ccccc3)cc2)o1 | 0.83% | -13.5%
C=CS(=O)(=O)N(Cc1ccc(F)cc1)C(=C)C(=O)OC | 33.7% | -13.2%
O=C(OC12CCCN(C1)/C(=C/c1ccncc1)C2)c1ccc(Cl)cc1 (configuration not stated) | -7.98% | 25.9%
CCCNC(=O)C[C@H]1C[C@H]2c3cc(NC(=O)Nc4ccc(F)cc4)ccc3O[C@H]2[C@@H](CO)O1 | 4.81% | -7.94%
COC(=O)c1ccc(-c2nc3cc(N)ccc3o2)cc1 | -20.4% | 49.8% (active)
Cc1ccc(S(=O)(=O)CC(=O)N(CCCN(C)C)c2nc3ccc(C)cc3s2)cc1 | -1.57% | 15.1%
Cc1ccc2c(c1)sc(=NC(=O)c1cccs1)n2C | -58.3% | -3.83%
CCOC(=O)c1c(C)nn(-c2ccc(NC(=O)c3c(C)noc3C)cc2)c1C | 11.6% | 52.8% (active)
COc1ccc(NC(=O)CSCC(=O)Nc2ccccc2C(=O)N2CCCCC2)cc1 | -8.77% | -20.5%
c1c2c(cc3sc(N4CCCCC4)nc13)OCCO2 | -48.9% | 7.6%
Cc1ccc2sc(N(CCCN(C)C)C(=O)CCS(=O)(=O)c3ccccc3)nc2c1C | 1.51% | 27.7%
O=C(CCCN1C(=O)/C(=C/c2ccccc2Cl)SC1=S)NCCCN1CCOCC1 | 33.6% | 45.9%
COc1ccc(C(=O)Nn2c(SCC(=O)N3CCC(C)CC3)nc3ccccc3c2=O)cc1 | 23.9% | 28.9%
COc1ccc(S(=O)(=O)n2ccc(-c3ccc(OCCN(C)c4ccccn4)cc3)n2)cc1 | 3.56% | 30.2%
CCC(C)c1ccc(C(C)NC(=S)NC2CCCCC2)cc1 (configuration not stated) | -0.76% | 22.8%
CC(=O)N(Cc1ccc(F)cc1)C1=C(NCCc2ccccc2)C(=O)c2ccccc2C1=O | 14.1% | 20%
O=c1cc(-c2ccc(O)cc2)oc2ccc3ccccc3c12 | 5.39% | 50.8% (active)

Compound | inhibition [1] | inhibition [2]
COC(=O)c1nn(-c2ccc3c(c2)CCN3C(C)=O)cc1O | -21.8% | 43.5%
c1cc(-c2nnc3n2N=C(c2ccc4c(c2)OCO4)CS3)ccn1 | -3.48% | 42.4%
Cc1ccc(C)c(-c2nc3cc(N)ccc3o2)c1 | 36.8% (active) | 55% (active)
CCOn1c(=O)c[n+]([O-])c2ccccc21 | 9.21% | -6.65%
C=CS(=O)(=O)N(Cc1nnn(Cc2ccccc2)c1Br)[C@H](C(=O)OC)C(C)C | 18.8% | 27.4%
Cc1ccc(N(C(=O)c2ccc3c(c2)OCO3)C2C=CS(=O)(=O)C2)cc1C (configuration not stated) | 0.8% | -17.6%
COc1cc(OC)cc(C(=O)NCC2CCN(C(=O)C(=O)c3cccs3)CC2)c1 | 18.9% | 18%
CC(=O)Nc1cccc(-c2cc(NC(C)=O)c3ncc(-c4ccccc4)n3c2)c1 | -11.4% | 2.68%
C=CC(=O)NN(C)c1ncc(C(F)(F)F)cc1Cl | 15.4% | 7.42%
COc1cc(/C=C2\COC/C(=C\c3cc(OC)c(OC)c(OC)c3)C2=O)cc(OC)c1OC | 96.8% (active) | 97.7% (active)
NCCN1C(=O)S/C(=C\c2ccc3c(c2)OCO3)C1=O | 44% (active) | 56.6% (active)
O=C1C(N2CCOCC2)=C(n2nnc3ccccc32)C(=O)c2ccccc21 | 43.9% (active) | 34.6%
O=S(=O)(c1ccc(Cl)cc1)N1CCCC1c1nc(-c2ccc(Cl)cc2)no1 (configuration not stated) | -5.4% | -14.7%
COc1ccc(C(=O)Nc2nc3ccccc3[nH]2)cc1 | -57.5% | 13.5%
COc1cc(C#Cc2c(-c3cncn3C)n(C)c3ccc(-c4ccc(OC)nc4)cc23)cc(OC)c1 | -13.2% | -23.7%
CCOc1ccc(NC(=O)CN(C)C(=O)c2cn(-c3ccccc3)nc2-c2cccs2)cc1OCC | -4.29% | 16%
COc1cc(NC(=O)C2CC(c3c(F)cccc3Cl)=NO2)cc(OC)c1OC (configuration not stated) | -4.58% | 4.43%
CCN1CCN(C(c2ccc(C(F)(F)F)cc2)c2ccc3cccnc3c2O)CC1 (configuration not stated) | -15.7% | 13.2%
COc1ccc(OC)c(CC(=O)Nc2ccc3c(c2)c(=O)n(C)n3Cc2cccc(C(F)(F)F)c2)c1 | -5.16% | -6.44%
Cc1ccc(S(=O)(=O)C(NC(=O)c2ccccc2)=C(Cl)Cl)cc1 | 14.1% | 16.8%
O=C(O)CCCCCCCCCCC1CCC(O)C1O (configuration not stated) | 20.8% | 65.3% (active)
COCCN=C1Sc2nc3c(C)cccc3cc2CN1Cc1ccco1 | -12% | 4.64%
Cc1cccc(C(=O)O/N=C(\N)c2ccccn2)c1 | -73.6% | -81.6%
COC(=O)c1ccc(NC(=O)c2nc(S(=O)(=O)Cc3cccc(C)c3)ncc2Cl)cc1 | 46% (active) | 53.4% (active)
CC(=O)c1ccc(OCCCC(=O)N2CCN(S(=O)(=O)c3ccc(C)cc3C)CC2)cc1 | 7.87% | 0.39%
